The full ranking holds about 33,000 sequences; the median of “E-score (-0.5 to 0.5)” is about -0.056, and the highest 2% start at about 0.38. The sample as a whole holds a higher share of the highest values than the screen did.
molecular target: Stb4 (UniProt P50104); assay: PBM E-score (8-mer binding enrichment) (E-score (-0.5 to 0.5)); higher = stronger / more preferred TF binding; conditions: protein concentration: 200 nM; construct: GST-DNA-binding domain
Procedure, shortened: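 Universal all-10-mer Agilent arrays, double-stranded by primer extension on fresh or once-stripped slides, were probed with about 100-200 nM GST-tagged yeast transcription factors made by PURExpress. Fluorescent anti-GST detected bound protein, and masliner normalised the scans. E-scores from the Universal PBM Analysis Suite were given to each ungapped eight-base word pooled with its reverse complement.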

Sequence of UniProt P50104 (P50104 whole entry, the tested form may be a part): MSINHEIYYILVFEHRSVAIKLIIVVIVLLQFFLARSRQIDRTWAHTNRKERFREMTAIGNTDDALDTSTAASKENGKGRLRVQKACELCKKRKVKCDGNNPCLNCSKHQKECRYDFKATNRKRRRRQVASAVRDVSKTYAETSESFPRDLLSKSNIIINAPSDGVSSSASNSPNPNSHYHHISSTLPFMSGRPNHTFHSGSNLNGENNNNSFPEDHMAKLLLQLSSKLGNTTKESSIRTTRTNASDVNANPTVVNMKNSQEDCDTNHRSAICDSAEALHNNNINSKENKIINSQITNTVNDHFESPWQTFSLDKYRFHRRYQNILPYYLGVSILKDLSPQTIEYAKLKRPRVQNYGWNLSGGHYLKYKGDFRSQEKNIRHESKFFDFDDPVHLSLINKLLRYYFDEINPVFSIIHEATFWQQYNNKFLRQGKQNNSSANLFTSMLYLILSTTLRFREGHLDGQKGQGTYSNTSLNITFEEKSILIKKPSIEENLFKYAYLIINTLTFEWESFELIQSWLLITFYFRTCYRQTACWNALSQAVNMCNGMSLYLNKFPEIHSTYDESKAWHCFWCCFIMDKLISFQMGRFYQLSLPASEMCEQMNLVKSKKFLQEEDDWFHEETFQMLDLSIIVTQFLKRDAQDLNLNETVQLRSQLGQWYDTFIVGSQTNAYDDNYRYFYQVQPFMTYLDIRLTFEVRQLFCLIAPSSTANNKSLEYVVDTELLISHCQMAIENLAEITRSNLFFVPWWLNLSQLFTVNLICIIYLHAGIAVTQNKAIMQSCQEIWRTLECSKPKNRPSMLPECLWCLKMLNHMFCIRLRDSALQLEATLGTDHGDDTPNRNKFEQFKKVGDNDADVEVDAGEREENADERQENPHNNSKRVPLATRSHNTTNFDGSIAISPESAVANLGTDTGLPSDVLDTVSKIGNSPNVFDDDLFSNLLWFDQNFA

Row | Sequence | PBM E-score
1 | AGTTCCCA | -0.0388
2 | ACGAGCGA | -0.402
3 | AACGGATT | 0.155
4 | CGGTGGAG | 0.121
5 | CTGAAACA | 0.0153
6 | CAGGAAAG | -0.2
7 | AGTTCCGG | 0.419
8 | GTCGAGAC | 0.0445
9 | AGGATACC | 0.0351
10 | ACTACCCC | -0.0517
11 | GAGTAATC | -0.0725
12 | CCGAACCC | 0.37
13 | CTCCCGAA | 0.43
14 | CGGACCTC | 0.124
15 | GTCGGCGA | 0.126
16 | ATCCGGGG | 0.398
17 | CGCGGATA | 0.4
18 | GCGCGACC | -0.0286
19 | CTCGAGTC | -0.0623
20 | GGGAAGTA | 0.184
21 | CAACACAG | -0.278
22 | GGCGGATA | 0.374
23 | CCCCCCTA | -0.178
24 | GCGGAAGC | 0.336
25 | GTGCCAGA | -0.31
26 | CCGGCACA | 0.307
27 | ATGCCAAA | -0.302

Row | Sequence | PBM E-score
28 | ACGAACGC | -0.15
29 | CCTCGGTA | 0.38
30 | CCGAACGG | 0.413
31 | AGATGAGA | -0.103
32 | ATCCGGTG | 0.397
33 | TCCCGGAA | 0.407
34 | GTGATGGA | -0.00596
35 | AGTTCTCG | 0.0181
36 | GCCATTCC | 0.127
37 | CAGAAGTC | -0.174
38 | ATACGAAT | -0.0803
39 | CTCGAGAG | -0.201
40 | AACTTCCA | 0.132
41 | ACCTTCCC | 0.0875
42 | GAAGTAGA | -0.0217
43 | AGGTGCTC | -0.148
44 | ACTTATCT | -0.211
45 | ATTCCGAC | 0.416
46 | GCCGAGGA | 0.4
47 | AGCGCTCA | -0.191
48 | AATTAAAT | -0.0575
49 | CCGGCCAA | 0.271
50 | TTGCGAAA | 0.116
51 | TACTCAAA | -0.108
52 | ACCGAATC | 0.357
53 | GAGCACTC | 0.09
54 | CTGGTGGC | -0.167

Row | Sequence | PBM E-score
55 | AACAGTAG | -0.0759
56 | CCCGAACG | 0.378
57 | CCGGGTCA | 0.276
58 | AGGACCCC | -0.0529
59 | ACTAGCAG | -0.298
60 | AATCGAAT | 0.00368
61 | GGCTATAA | 0.104
62 | AGGTCGGA | 0.345
63 | ATAAGTAG | -0.157
64 | ACTCTCCT | -0.272
65 | TCCGAGCA | 0.458
66 | GAGTCGGC | 0.223
67 | ACTACCCA | -0.261
68 | GGGAAGAA | 0.0883
69 | CCTAGTAG | -0.0242
70 | ATCTTCCA | -0.137
71 | ACGGAAAC | 0.375
72 | CTTCCGGA | 0.396
73 | AATGAAAG | -0.0359
74 | ATCCGGCG | 0.368
75 | ACTCGGGC | 0.263
76 | ACGACGCG | -0.0636
77 | GATTCCGC | 0.222
78 | ACATCCTG | -0.0816
79 | TGTCCGAA | 0.35
80 | CAAAATGC | -0.121
81 | ACGGATAC | 0.407

Row | Sequence | PBM E-score
82 | AATCCGAG | 0.407
83 | TACCGGTA | 0.149
84 | CCCCGAGG | 0.375
85 | AGGAAAGA | -0.174
86 | CTGCAGTA | -0.353
87 | ATTACCCG | 0.416
88 | CTCGGATA | 0.49
89 | CCCGAGCC | 0.438
90 | CTCGGTAC | 0.383
91 | ACTGCATA | -0.135
92 | CTCGAGGA | -0.188
93 | ATTGGATA | -0.121
94 | GGCAGTGA | 0.0105
95 | CAGAGAAG | -0.0211
96 | CTACAGTA | -0.139
97 | ATTGGCTG | -0.167
98 | GCGGAAGA | 0.317
99 | TCAGAGGA | -0.183
100 | CTTAAAAA | -0.232
101 | AGTTCGGA | 0.442
102 | ATCGGTTA | 0.368
103 | CGCTCGGC | 0.412
104 | ACCCGACC | 0.382
105 | AAAGCCGA | 0.322

Source: the supplement of paper PMC3334620
